An excerpt weighted towards active compounds, which were near 4.1% of everything screened.
tim10-1 inh: growth inhibitors of tim10-1 mutant yeast, primary screen, luminescence, uHTS | S. cerevisiae tim10-1 ts strain growth, BacTiter-Glo, 24 h | inhibition, % at 20 µM | hit rate 2.2% among 330,000 | AID 463190, 2010;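 active = inhibition of at least 40%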;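 also: mutant grown at 25 °C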
TIM10 inh: growth inhibitors of isogenic TIM10 control yeast, primary screen, counter-screen for tim10-1 yeast inhibitor project, luminescence, uHTS; S. cerevisiae TIM10 strain growth, BacTiter-Glo luminescence, 24 h; inhibition, % at 10 µM; hit rate 1.4% among 330,000;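 active = inhibition of 40% or more at the single tested concentration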;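 also: wild-type TIM10 isogenic control strain grown at permissive 25 °C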
NLRP3 yeast inh: NALP3 inflammasome inhibitors in reconstituted yeast, primary screen, luminescence, uHTS | Yeast reconstituted NLRP3/ASC/caspase-1, beta-gal luminescence, 24 h | inhibition, % at 10 µM | hit rate 0.39% among 330,000 | AID 2825, 2010;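 active = inhibition of 50% or more; inactive = inhibition below 50%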
tim23-1 inh: growth inhibitors of tim23-1 mutant yeast, primary screen, luminescence, uHTS | hit rate 1.3% among 330,000 | inhibition, % at 20 µM | S. cerevisiae tim23-1 growth, BacTiter-Glo luminescence, 24 h | AID 463212, 2010;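 active = growth inhibition of the mutant yeast at or above 50%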;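 also: temperature-sensitive mutant grown at 25 °C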
NALP1 yeast inh: NALP1 inflammasome inhibitors in reconstituted yeast, colorimetric, S. cerevisiae, triplicate retest. AID 2071, 2009. inhibition, % at 10 µM. S. cerevisiae NALP1/ASC/caspase-1 growth, X-gal OD620, 72 h. hit rate 0.61% among 280,000; in the data active = inhibition mostly above about 24%, no sharp cut-off; inactive = mostly below about 32%
tim10-1 confirm: growth inhibitors of tim10-1 mutant yeast, confirmation, single concentration, luminescence, S. cerevisiae; shares compounds with tim10-1 inh; S. cerevisiae tim10-1 ts strain growth, BacTiter-Glo, 24 h; inhibition, % at 20 µM; hit rate 56% among 7,400; AID 463213, 2010;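 active = inhibition of yeast growth at or above a set limit in either of two repeat tests at 20 µM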;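 also: tim10-1 mutant grown at permissive 25 °C to find synthetic lethal compounds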
Each line names hits and unclear results; the compound was inactive in the other large screens (follow-up assays come after a bar, where shown); ! = repeats disagree.

COCCOC(=O)C(C#N)c1nc2ccccc2nc1N1CCCC1 (stereo not given)	none
COc1ccc(CCNC(=O)c2ccc3c(c2)OCCO3)cc1	none
C=CCNC(=O)/C(C#N)=C/c1ccc2c(c1)OCCO2	tim10-1 inh 43 | tim10-1 confirm inactive
CCOc1ccc(-n2cc(-c3ccccc3)c3c(N4CCOCC4)ncnc32)cc1	none
O=C(Nc1ccccc1O)C(c1ccccc1)c1ccccc1	none
CN(c1ccccc1)S(=O)(=O)c1ccc(C(=O)NCCc2ccc(F)cc2)cc1	none
CCCc1cc(C(=O)Nc2cc(OC)ccc2OC)cs1	none
CC(=O)Nc1ccc(NS(C)(=O)=O)cc1	none
COC(=O)C(C)Nc1cccc(Br)c1 (stereo not given)	none (no result: NALP1 yeast inh)
O=c1[nH][nH]c(-c2ccccc2O)c1C(C[N+](=O)[O-])c1ccccc1 (stereo not given)	tim10-1 inh 45 (no result: NALP1 yeast inh) | tim10-1 confirm inactive
CC1(C)Cc2c(cnn2-c2ccc(F)cc2)C(NC(=O)c2ccoc2)C1 (stereo not given)	tim10-1 inh 40 | tim10-1 confirm inactive
CCc1cc2c3c(c(=O)oc2cc1O)CCCC3	tim10-1 inh 40.6 | tim10-1 confirm inactive
CCCCS(=O)(=O)N1CCCC(C(=O)NCCc2ccccc2)C1 (stereo not given)	none
CN(CC(=O)Nc1ccc(S(=O)(=O)N2CCCC2)cc1)Cc1ccc(Cl)cc1Cl	tim10-1 inh 46.2 | tim10-1 confirm inactive
Cc1ccc(-c2csc(NC(=O)CN3CC(C)OC(C)C3)n2)cc1 (stereo not given)	tim10-1 inh 40 | tim10-1 confirm 34
O=C(c1cc(COc2ccc(F)cc2Cl)on1)N1CCCCCC1	none
COc1ccc(OCC(=O)OCC(=O)NC2CC2)cc1	none (no result: NALP1 yeast inh)
O=S1(=O)N(Cc2ccccc2F)CCCN1Cc1c(F)cccc1Cl	none
O=C(Nc1nnc(-c2cccs2)o1)c1cc(-c2ccccc2)nc2ccccc12	none
COC(=O)c1ccc(COc2ccccc2/C=N/NS(=O)(=O)c2ccccc2)cc1	none
O=c1c(Cl)c(NCc2ccco2)cnn1C12CC3CC(CC(C3)C1)C2	none
Cc1ccc(NC(=O)c2sc3ncnc(N4CCN(c5ccccn5)CC4)c3c2C)c(C)c1	tim10-1 inh 48 | tim10-1 confirm inactive
CC(=O)c1ccc(NC(=S)Nc2cccc3ccccc23)cc1	tim10-1 inh 41 | tim10-1 confirm inactive
CCOC(=O)C1CCN(C2CC(=O)N(c3cccc(Cl)c3)C2=O)CC1 (stereo not given)	tim10-1 inh 41.5 | tim10-1 confirm 37.5
CCCCCCCCOC(=O)c1ccc(N)cc1	tim10-1 inh 45.3 | tim10-1 confirm inactive
COc1ccc(NC(=O)CCCOc2ccc(Cl)c(C)c2)cc1S(=O)(=O)N1CCOCC1	none (no result: NALP1 yeast inh)
O=C(NCc1cccc(C(F)(F)F)c1)C1CC2Cn3c(nc4ccccc43)C2N1Cc1ccccc1 (stereo not given)	none (no result: NALP1 yeast inh)
CCCCCCC(C)NC(=S)Nc1cc(S(=O)(=O)N(C)C)ccc1C (stereo not given)	tim10-1 inh 40.8 | tim10-1 confirm inactive
COC(=O)CSc1nc2c(c(-c3ccco3)c1C#N)CCCC2	tim10-1 inh 46.6 | tim10-1 confirm 39.6
CCOC(=O)c1ccc(N=c2scc(C)n2CC)cc1	tim10-1 inh 43 | tim10-1 confirm inactive
COc1cc(C=C(c2nc3ccccc3s2)c2nc3ccccc3s2)ccc1O	tim10-1 inh 51 (no result: NALP1 yeast inh) | tim10-1 confirm 39
COc1ccc(C(=O)NC2CCC(O)CC2)cc1S(=O)(=O)NCc1ccc(Cl)cc1 (stereo not given)	none (no result: NALP1 yeast inh)
Cc1ccc(-c2csc(C3C(N)=NC(S)=C(C#N)C34CCCCC4)n2)cc1 (stereo not given)	tim10-1 inh 45 | tim10-1 confirm inactive
COC(=O)/C=C/C(=O)Nc1cccc(C(F)(F)F)c1	tim10-1 inh 47 | tim10-1 confirm 51
CCCc1ccc(-c2c(C)sc(N)c2C#N)cc1	tim10-1 inh 68 | tim10-1 confirm 49
Cc1ccc2cccnc2c1N	none
C=CCOc1ccc(C2/C(=C(/O)c3ccc(OC)cc3)C(=O)C(=O)N2CCN2CCNCC2)cc1 (stereo not given)	none
Cc1ccc(F)c(NC(=O)c2c(-c3ccccc3)noc2C)c1	tim10-1 inh 47 | tim10-1 confirm 43
CN(C)C(=O)CSc1ccc(S(=O)(=O)N2CCOCC2)cn1	none (no result: NALP1 yeast inh)
CCc1ccc(/C=C2\Oc3cc(OS(C)(=O)=O)ccc3C2=O)cc1	tim10-1 inh 40 | tim10-1 confirm inactive
Cc1ccc(C)c(N2CCN(C(=O)c3ccc(CS(=O)Cc4cccc(Cl)c4)o3)CC2)c1 (stereo not given)	tim10-1 inh 42.3 | tim10-1 confirm inactive
O=C(Oc1ccc(C(=S)N2CCCCC2)cc1)c1ccccc1F	tim10-1 inh 56 | tim10-1 confirm inactive
Cc1ccc(-n2cc(-c3ccc([N+](=O)[O-])cc3)[nH]c2=S)c(C)c1	tim10-1 inh 46.2 | tim10-1 confirm 35.3
Cc1c(C(=O)Nc2nc3ccccc3[nH]2)oc2ccc(Br)cc12	none
O=C(Cc1ccc(Cl)cc1)Nc1cccc(S(=O)(=O)N2CCCCC2)c1	none (no result: NALP1 yeast inh)
Cc1ccc(OCc2nc(-c3ccccn3)no2)c(Br)c1	none
N/C(=N\OC(=O)C(c1ccccc1)c1ccccc1)c1ccncc1	none (no result: NALP1 yeast inh)
Cc1ccc(NC(=O)CN2C(=O)C3CC=C(Cl)CC3C2=O)cc1 (stereo not given)	none
COc1ccc2nc(NC3=NCCC3)sc2c1	none
CNC(=O)Nc1ccccc1C(=O)Nc1ccccc1	none
O=S(=O)(Cc1ccccc1)C1CCCCC1O (stereo not given)	none (no result: NALP1 yeast inh)
Cc1sc2ccc3sccc3c2[n+]1C	tim10-1 inh 43 | tim10-1 confirm 46
COc1ccc(OC)c(-n2c(SCC(=O)Nc3cc(C)on3)nnc2-c2c[nH]c3ccccc23)c1	tim10-1 inh 52 | tim10-1 confirm inactive
O=S(=O)(c1ccc(-c2csc(-c3cccnc3)n2)cc1)N1CCOCC1	tim10-1 inh 42 | tim10-1 confirm inactive
NC(=O)CSc1nc2sc3c(c2c2ncnn12)CCCC3	tim10-1 inh 42.3 | tim10-1 confirm 34.2
COc1ccc(OC)c(-c2cc(C(=O)N3CCc4ccccc4C3)no2)c1	tim10-1 inh 41.0 | tim10-1 confirm inactive
O=C(Cc1cccs1)N1CCN=C1SCc1ccccc1Cl	tim10-1 inh 40.1 | tim10-1 confirm 33.6

Source: PubChem
